# TRHR agonist = qHTS for Small Molecule Agonists and Allosteric Enhancers of Human TRH Receptor: Primary Screen for Agonists. activation, % at 2 µM. AID 493084, 2011. TRHR cells, calcium flux fluo-8, FDSS agonist mode. Thyrotropin-releasing hormone receptor (Homo sapiens), P34981. 360,000 compounds, 0.18% hits; note: 0% is about no effect
#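 Read-out: compound-evoked intracellular calcium rise in TRHR cells, fluo-8 dye, kinetic FDSS fluorescence at 1 s/cycle following a 10-cycle baseline. Cells cultured overnight before dye loading (30 min–1.5 h, RT).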
# D1 antag = Antagonist of Human D 1 Dopamine Receptor: qHTS | activity change, negative = inhibition, % at 10 µM | AID 504652, 2011 | D(1A) dopamine receptor (Homo sapiens), P21728 | HEK293 TREx D1 cells, calcium flux, dopamine EC80; stronger effect = lower value | 360,000 compounds, 3.2% hits; in the data active = activity change below about -30%; note: % is set by controls: 0 for no effect and ±100 for the full control effect
# Target sequence (P21728 whole entry, looked up): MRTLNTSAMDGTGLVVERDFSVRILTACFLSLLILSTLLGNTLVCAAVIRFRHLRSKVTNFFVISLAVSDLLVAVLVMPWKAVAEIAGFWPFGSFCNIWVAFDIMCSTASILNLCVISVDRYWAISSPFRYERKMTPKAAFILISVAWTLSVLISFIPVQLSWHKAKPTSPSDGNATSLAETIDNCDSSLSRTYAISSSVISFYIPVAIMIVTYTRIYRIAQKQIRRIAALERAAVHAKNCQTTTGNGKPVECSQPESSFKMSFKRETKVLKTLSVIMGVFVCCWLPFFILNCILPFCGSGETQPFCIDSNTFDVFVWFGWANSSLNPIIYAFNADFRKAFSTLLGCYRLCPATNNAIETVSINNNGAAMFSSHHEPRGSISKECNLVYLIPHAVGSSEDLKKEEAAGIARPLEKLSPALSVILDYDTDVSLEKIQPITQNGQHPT
#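 Antagonism measured as reduced calcium response to an EC80 dopamine addition following 180 s compound pre-read; cells were inducible HEK293 Trex D1 plated overnight at 30 C, read kinetically at 1 cycle/sec.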
# D1 ag = Allosteric Agonists of the Human D1 Dopamine Receptor: qHTS | D(1A) dopamine receptor (Homo sapiens), P21728 | HEK293 T-REx D1 cells, calcium flux, agonist mode | activation, % at 2 µM | 360,000 compounds, 1% hits; note: 0% is about no effect
#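 Tetracycline-induced HEK293 TREx D1 cells, force-coupled to calcium signalling, were dye-loaded with a no-wash calcium kit. Compound was pin-added after a 10 s baseline. Fluorescence was read kinetically at 1 cycle/s for 180 s, with calcium rises flagged as agonism.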
# TRHR PAM = qHTS for Small Molecule Agonists and Allosteric Enhancers of Human TRH Receptor: Primary Screen for Enhancers; enhancement, % at 2 µM; 360,000 compounds, 0.66% hits; Thyrotropin-releasing hormone receptor (Homo sapiens), P34981; TRHR cells, fluo-8 calcium fluorescence, EC20 TRH enhancement; in the data active = enhancement above about 30%; note: 0% is about no effect
#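 TRHR-expressing cells loaded with fluo-8 calcium dye were read kinetically (ex 480/em 530) during compound addition, then stimulated with an EC20 of TRH (10 nM final). Enhancement of the Gq-mediated intracellular calcium response was scored.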
# D1 potentiator = Potentiators of Human D1 Dopamine Receptor: qHTS. 360,000 compounds, 0.036% hits. potentiation, % at 10 µM. HEK293 TREx D1 cells, calcium flux, dopamine EC20 potentiation; in the data active = potentiation above about 30%; note: 0% is about no effect
# Active calls of the source: *; . = no result shown; ! = not active in a repeat. Hits are enriched below; roughly 4.7% of the tested compounds scored in any of these assays. Cut-off read from the data, not from the text of the source, unless noted: active = activation above about 30%; inactive = the rest.
SMILES,TRHR agonist,D1 antag,D1 ag,TRHR PAM,D1 potentiator
Nc1ncnc2c1c(-c1ccc(Oc3ccccc3)cc1)cn2C1CCCC1,-1,26,-1,2,6
CCc1cccc(C)c1NC(=O)COC(=O)C1CC(=O)N(CCc2ccc(OC)c(OC)c2)C1 (stereo not given),0,4,1,-1,-8
CN1CCN(Cc2cccc(Oc3ccc(Cl)cc3)c2)CC1,0,-26,15,-2,-6
Brc1ccc(-c2csc(/N=C/N3CCCC3)n2)cc1,0,-9,2,-6,0
O=C(CSc1nnc(CNC(=O)c2cccs2)o1)Nc1ccc2c(c1)OCO2,0,-36*,-2,-1,-2
O=C(c1ccc(OC2CCN(CCc3ccccc3)CC2)cc1)N1CCC(CO)CC1,-1,-44*,14,3,-14
COc1ccc(OCC(=O)OCC(=O)N2C(C)CCCC2C)cc1 (stereo not given),0,-36*,14,-3,.
COc1ccc(CCNc2ncnc3c2oc2ccccc23)cc1OC,-1,-69*,13,-23,-15
O=C(c1ccccc1)c1ccc2c(c1)OCCOCCOCCO2,0,3,8,-3,6
O=C(NC(=S)Nn1cnnc1)c1ccccc1Cl,0,5,2,-4,-2
Cc1ccc2c(c1)c(=O)c1ccccc1n2CCCC(=O)Nc1ccc(C)c(F)c1,-1,-48*,7,12,-2
CCCCC(=O)Nc1nc(C)c(C(C)=O)s1,0,-50*,3,4,.
CCC(=O)N1CCN(c2cc(N3CCN(C)CC3)c(F)cc2[N+](=O)[O-])CC1,-1,-17,0,1,2
O=C(NNC(=O)C1CCN(Cc2ccccc2)CC1)c1cccc(Cl)c1,1,-62*,6,4,-11
COc1ccc(SCC(=O)Nc2ccc(N3CCN(C)CC3)c(F)c2)cc1,-1,3,4,-8,-25
CCCN(CC(=O)Nc1ccccc1C)C(=O)c1ccc(COc2ccccc2)cc1,0,-42*,11,3,-1
NCCC(=O)NCCc1cnc[nH]1,0,24,-1,-3,-5
COc1ccc(NC(=O)CCCn2nc(C)c3c(C)n(-c4ccccc4)nc3c2=O)cc1OC,0,-53*,0,1,-2
N#Cc1nc(COc2ccccc2F)oc1NCc1ccc(F)cc1,0,-25,5,-8,-6
CCOc1ccc(-c2cn3c(n2)sc2cc(C(=O)NC4CCCc5ccccc54)ccc23)cc1 (stereo not given),0,-3,1,2,-3
Cc1cc2c(s1)c1cnn(Cc3ccc(Cl)cc3)c(=O)c1n2C,0,-9,4,0,-5
COc1cccc(Nc2nc(C#N)nc(NC3CCCC3)n2)c1,-3,-33*,5,-5,0
Cc1cc(/C=N/NC(=O)C(O)(c2ccccc2)c2ccccc2)c(C)n1-c1cccc(C(=O)O)c1,0,-31*,2,2,-5
Cc1ccc(S(=O)(=O)NC(C)(C)CN2CCNCC2)cc1,0,0,4,-1,-2
Oc1ccccc1C1CCCCC1c1ccccc1 (stereo not given),-2,-39*,5,3,-4
CC(=O)Nc1ccc(S(=O)(=O)N2CCN(C(=O)Cc3ccccc3)CC2)cc1,0,-13,1,-4,-5
O=C(NC1CCN(Cc2ccccc2)C1)c1cc(S(=O)(=O)N2CCOCC2)ccc1Cl (stereo not given),1,-30*,2,0,-12
CC1CN(Cc2cc(=O)n3ccsc3n2)CC(C)O1 (stereo not given),0,-49*,1,1,1
FC(F)(F)c1ccccc1NC(=S)Nc1ccccc1,0,-35*,0,5,1
